Measurements: PubChem BioAssay
Calls of active or inactive are those of the source.

Tests used:
Albumin (Bos taurus) = Albumin (Bos taurus) (UniProt P02769); experiment: compounds binding labelled BSA control protein – biochemical, small-molecule microarray, Alexa647 label, 635/667 nm fluorescence, artefact control for SMM control protein annotation, profiling panel (AID 1118); details: BSA-A647 binding, fluorescence 635 nm, higher = more signal;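 also: score merges 667 nm emission intensity and signal-to-noise per printed compound spot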
Chain of Albumin (Bos taurus) (P02769 whole entry, looked up): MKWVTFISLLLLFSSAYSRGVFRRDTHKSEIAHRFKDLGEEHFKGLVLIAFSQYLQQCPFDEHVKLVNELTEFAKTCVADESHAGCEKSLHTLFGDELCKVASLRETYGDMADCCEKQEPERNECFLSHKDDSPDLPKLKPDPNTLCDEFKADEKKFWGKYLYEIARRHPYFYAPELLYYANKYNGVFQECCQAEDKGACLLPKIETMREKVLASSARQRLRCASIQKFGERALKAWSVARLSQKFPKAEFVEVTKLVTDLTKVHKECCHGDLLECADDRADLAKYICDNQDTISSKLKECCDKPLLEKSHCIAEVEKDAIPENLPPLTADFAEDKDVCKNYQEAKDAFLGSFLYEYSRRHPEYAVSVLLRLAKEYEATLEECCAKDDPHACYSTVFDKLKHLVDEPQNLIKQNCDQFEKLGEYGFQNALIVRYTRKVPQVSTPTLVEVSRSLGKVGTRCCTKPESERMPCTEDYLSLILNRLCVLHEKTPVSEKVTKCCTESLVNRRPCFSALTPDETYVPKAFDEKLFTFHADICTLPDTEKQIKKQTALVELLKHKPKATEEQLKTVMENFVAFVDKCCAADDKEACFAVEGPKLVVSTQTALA

[1] = probe aXIP binding to arrayed compounds – biochemical, NeuroSMM set, 635/667 nm fluorescence, primary screen (AID 1119); details: small-molecule microarray, higher = more signal, called active from +8 up or from −8 down;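 also: probe is the protein aXip251-270 applied at 1 µg/mL to compound-printed slides; binding of probe to printed compounds measured as 667 nm fluorescence plus signal to noise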
[2] = probe aNOTCH3 binding on compound microarray – biochemical, small-molecule microarray, 635/667 nm fluorescence, primary screen (AID 1120); details: higher = more signal;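 also: probe is a biotin-tagged antibody raised against NOTCH3 rather than NOTCH3 protein; score merges spot fluorescence near 667 nm with spot signal to noise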
[3] = probe aNOTCH2 binding on compound microarray – biochemical, small-molecule microarray, 635/667 nm fluorescence, primary screen (AID 1121); details: higher = more signal;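 also: score merges feature fluorescence read at 667 nm with its signal to noise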
[4] = biological target: Carbonic anhydrase 2 (Homo sapiens) (UniProt P00918); experiment: compounds binding carbonic anhydrase 2 – biochemical, small-molecule microarray, Alexa647-labelled CAII, profiling panel (AID 1122); details: CAII-A647 binding fluorescence, higher = more signal
[5] = COS7 lysate on small-molecule microarray, probe aHis, 635 nm (AID 1123); details: COS7 cell lysate, fluorescence, higher = more signal;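 also: z-score combines 667nm fluorescence intensity with signal-to-noise per printed compound spot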
[6] = probe aLAP1 signal on lysate-treated microarray – cell lysate, small-molecule microarray, COS7 lysate, primary screen (AID 1124); details: probe aLAP1, fluorescence, higher = more signal;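 also: lysate comes from COS7 cells expressing LAP1 and is applied at 0.3 µg/mL; score merges spot fluorescence near 667 nm with signal-to-noise over triplicate slides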
Sam68 (KHDRBS1) = experiment: compounds binding KHDRBS1 protein – biochemical, small-molecule microarray, 635 nm fluorescence, primary screen (AID 1125); details: higher = more signal;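 also: score merges 667 nm channel intensity with signal to noise over triplicate slides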
[7] = test system: Chordin-like protein 2 (CHRDL2); experiment: compounds binding chordin-like 2 – biochemical, small-molecule microarray, 635 nm fluorescence, primary screen (AID 1126); details: fluorescence 635 nm, higher = more signal;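 also: printed compound slides probed with Chrdl2 protein at 4 µg/mL for 1 h at 4 C; score merges 667 nm emission intensity with signal to noise over three replicate slides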
[8] = biological target: Concanavalin-A (Canavalia ensiformis) (UniProt P02866); experiment: compounds binding concanavalin A lectin – biochemical, small-molecule microarray, Alexa647 label, 635 nm, artefact control for SMM control protein annotation, primary screen (AID 1127); details: ConA-A647 binding fluorescence, higher = more signal;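 also: z combines 667 nm emission intensity with signal-to-noise across three replicate slides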
Chain of Concanavalin-A (Canavalia ensiformis) (P02866 whole entry, looked up): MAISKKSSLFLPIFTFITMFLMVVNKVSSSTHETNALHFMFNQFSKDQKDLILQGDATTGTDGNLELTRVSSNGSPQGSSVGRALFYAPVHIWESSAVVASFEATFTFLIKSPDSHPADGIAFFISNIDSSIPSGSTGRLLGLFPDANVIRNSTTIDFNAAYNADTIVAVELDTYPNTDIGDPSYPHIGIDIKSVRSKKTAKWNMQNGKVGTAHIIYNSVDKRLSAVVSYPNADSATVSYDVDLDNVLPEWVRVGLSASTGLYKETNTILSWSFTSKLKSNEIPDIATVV

[9] = compounds binding Alexa647 anti-His antibody – biochemical, small-molecule microarray, 635 nm fluorescence, artefact control for SMM control protein annotation, primary screen (AID 1128); details: higher = more signal;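 also: score merges feature fluorescence with signal-to-noise for each printed compound spot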
[10] = test system: Human papillomavirus type 1a E7 protein (residues 1-88); experiment: HPV1a E7 small-molecule binders, primary screen, biochemical, small-molecule microarray, residues 1-88, 635 nm (AID 1129); details: small-molecule microarray binding, fluorescence 635 nm; higher = more signal
[11] = biological target: Focal adhesion kinase 1 (Homo sapiens) (UniProt Q05397); experiment: PTK2 protein binding on printed compound slides – biochemical, small-molecule microarray, 635/667 nm fluorescence, BSA, DTT, primary screen (AID 1130); details: 635 nm fluorescence, higher = more signal;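 also: composite of spot emission at 667 nm and signal to noise over triplicate slides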
Chain of Focal adhesion kinase 1 (Homo sapiens) (Q05397 whole entry, looked up): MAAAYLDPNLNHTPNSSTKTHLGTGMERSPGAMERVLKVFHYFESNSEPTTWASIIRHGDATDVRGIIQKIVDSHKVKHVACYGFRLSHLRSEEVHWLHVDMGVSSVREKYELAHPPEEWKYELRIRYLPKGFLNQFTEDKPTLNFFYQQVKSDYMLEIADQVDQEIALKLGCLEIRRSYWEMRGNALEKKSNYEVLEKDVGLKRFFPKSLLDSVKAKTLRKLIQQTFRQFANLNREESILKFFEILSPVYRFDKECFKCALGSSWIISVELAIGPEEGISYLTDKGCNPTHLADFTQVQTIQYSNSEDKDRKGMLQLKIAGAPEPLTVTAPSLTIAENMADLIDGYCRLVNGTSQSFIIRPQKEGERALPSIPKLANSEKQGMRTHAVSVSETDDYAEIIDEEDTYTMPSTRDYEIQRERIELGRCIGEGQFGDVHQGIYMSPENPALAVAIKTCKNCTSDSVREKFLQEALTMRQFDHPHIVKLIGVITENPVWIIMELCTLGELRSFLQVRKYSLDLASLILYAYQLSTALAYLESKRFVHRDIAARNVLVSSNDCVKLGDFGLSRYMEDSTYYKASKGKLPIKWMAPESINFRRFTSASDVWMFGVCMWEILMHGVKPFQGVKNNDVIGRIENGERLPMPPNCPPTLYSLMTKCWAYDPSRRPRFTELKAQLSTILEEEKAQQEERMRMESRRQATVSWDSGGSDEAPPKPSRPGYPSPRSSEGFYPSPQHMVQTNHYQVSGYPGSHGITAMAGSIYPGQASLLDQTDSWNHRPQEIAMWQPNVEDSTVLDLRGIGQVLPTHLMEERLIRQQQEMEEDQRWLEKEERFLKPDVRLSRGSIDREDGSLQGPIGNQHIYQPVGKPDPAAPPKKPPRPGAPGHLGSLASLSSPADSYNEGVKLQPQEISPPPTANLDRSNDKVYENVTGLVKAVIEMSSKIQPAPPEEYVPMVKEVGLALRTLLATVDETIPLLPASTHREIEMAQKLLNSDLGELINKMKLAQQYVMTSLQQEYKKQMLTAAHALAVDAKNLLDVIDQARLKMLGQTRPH

[12] = test system: Fibrinogen (Alexa647-labelled); experiment: Alexa647-fibrinogen binding to printed small molecules – biochemical, small-molecule microarray, 635/667 nm fluorescence, artefact control for SMM control-protein annotation, profiling panel (AID 1131); details: fibrinogen-A647 binding fluorescence, higher = more signal;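 also: z-score merges 667 nm fluorescence with per-spot signal-to-noise over triplicate slides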
[13] = biological target: Follistatin (Homo sapiens) (UniProt P19883); experiment: FST protein binding to printed compounds – biochemical, small-molecule microarray, 635/667 nm fluorescence, primary screen (AID 1132); details: 635 nm fluorescence, higher = more signal
Chain of Follistatin (Homo sapiens) (P19883 whole entry, looked up): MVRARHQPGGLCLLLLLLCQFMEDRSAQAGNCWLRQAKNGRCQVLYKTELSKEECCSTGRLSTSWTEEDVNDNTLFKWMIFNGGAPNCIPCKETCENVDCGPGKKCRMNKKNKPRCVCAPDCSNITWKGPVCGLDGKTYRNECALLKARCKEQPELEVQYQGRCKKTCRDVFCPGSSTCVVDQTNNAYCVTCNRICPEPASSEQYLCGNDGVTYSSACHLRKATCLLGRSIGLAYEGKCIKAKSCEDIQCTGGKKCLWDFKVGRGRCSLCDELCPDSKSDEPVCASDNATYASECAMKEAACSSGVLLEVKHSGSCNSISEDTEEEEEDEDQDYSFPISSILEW

[14] = biological target: Fibroblast growth factor 2 (Homo sapiens) (UniProt P09038); experiment: basic fibroblast growth factor binding to printed compounds – biochemical, small-molecule microarray, 635/667 nm fluorescence, primary screen (AID 1133); details: FGF2, fluorescence 635/667, higher = more signal
Chain of Fibroblast growth factor 2 (Homo sapiens) (P09038 whole entry, looked up): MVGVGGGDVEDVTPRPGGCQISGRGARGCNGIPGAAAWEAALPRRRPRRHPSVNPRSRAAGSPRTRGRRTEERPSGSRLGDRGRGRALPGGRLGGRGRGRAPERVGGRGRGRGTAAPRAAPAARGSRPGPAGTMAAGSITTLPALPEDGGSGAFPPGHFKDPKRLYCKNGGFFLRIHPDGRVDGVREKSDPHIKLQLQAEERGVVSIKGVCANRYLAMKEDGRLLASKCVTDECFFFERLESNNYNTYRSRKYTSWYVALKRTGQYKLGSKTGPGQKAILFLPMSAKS

[15] = JC-1 mitochondrial potential readout, lung cancer cells – cell-based, A549, JC-1 fluorescence, basal, 24 h, 100 nL, profiling panel (AID 1138); details: higher = more signal;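 also: A549 lung adenocarcinoma cells under basal conditions with no added stimulus; test concentration not given here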
Lefty1 = Lefty1 protein binding to printed compounds – biochemical, small-molecule microarray, 635/667 nm fluorescence, primary screen (AID 1139); details: fluorescence 635/667, higher = more signal
[16] = test system: wheat germ agglutinin (Triticum aestivum), Alexa647-labelled; experiment: Alexa647-WGA lectin binding to printed small molecules – biochemical, small-molecule microarray, 635/667 nm fluorescence, artefact control for SMM control-protein annotation, profiling panel (AID 1140); details: WGA-A647 binding, 635 nm fluorescence, higher = more signal;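 also: score merges 667 nm feature emission with signal to noise over triplicate slides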
[17] = biological target: Luciferin 4-monooxygenase (Photinus pyralis) (UniProt P08659); experiment: inhibition of purified Photinus pyralis luciferase – biochemical, luminescence, purified enzyme, 2006 set, primary screen (AID 1141); details: purified firefly luciferase, SteadyGlo luminescence, 30 min; higher = more signal, called active from +8 up or from −8 down;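 also: cell-free assay with purified firefly luciferase at 100 ng per well in PBS; test concentration not given here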
Chain of Luciferin 4-monooxygenase (Photinus pyralis) (P08659 whole entry, looked up): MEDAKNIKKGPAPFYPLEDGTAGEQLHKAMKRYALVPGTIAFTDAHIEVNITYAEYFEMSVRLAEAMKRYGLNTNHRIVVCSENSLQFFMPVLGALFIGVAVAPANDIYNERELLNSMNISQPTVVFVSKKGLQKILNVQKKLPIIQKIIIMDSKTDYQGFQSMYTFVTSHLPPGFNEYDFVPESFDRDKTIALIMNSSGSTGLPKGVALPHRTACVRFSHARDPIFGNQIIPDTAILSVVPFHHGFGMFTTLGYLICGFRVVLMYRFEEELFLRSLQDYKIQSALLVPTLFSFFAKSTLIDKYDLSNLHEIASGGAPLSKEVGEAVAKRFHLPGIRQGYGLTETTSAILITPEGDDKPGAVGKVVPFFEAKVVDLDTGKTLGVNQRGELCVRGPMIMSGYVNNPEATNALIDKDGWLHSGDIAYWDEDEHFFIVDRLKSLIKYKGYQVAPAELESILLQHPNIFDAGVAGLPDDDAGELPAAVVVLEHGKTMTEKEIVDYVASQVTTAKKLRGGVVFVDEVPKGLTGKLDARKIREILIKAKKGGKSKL

Compound	composite z-score (Albumin (Bos taurus))	composite Z-score [1]	composite z-score [2]	composite z-score [3]	composite z-score [4]	composite z-score [5]	composite z-score [6]	composite z-score (Sam68 (KHDRBS1))	composite z-score [7]	composite z-score [8]	composite z-score [9]	composite z-score [10]	composite z-score [11]	composite z-score [12]	composite z-score [13]	composite z-score [14]	z-score [15]	composite z-score (Lefty1)	composite z-score [16]	z-score [17]
COC(=O)C1=CC(CCCO)=CC(c2cccs2)N(Cc2cc3c(cc2Br)OCO3)C=C1C(=O)OC (stereo not given)	0.739	1.26 (inactive)	0.062	-0.0645	0.769	2.43	0.0385	1.3	0.249	1.21	2.57	1.25	0.87	0.999	1.08	1.43	1.33	0.273	1.13	-1.39 (inactive)
C=CC[C@@]1(C(=O)OC)N=C(c2ccc(OCCCO)cc2)O[C@@H]1c1ccccc1N=[N+]=[N-]	-1.11	0.721 (inactive)	0.477	0.12	0.475	2.76	0.568	1.29	1.33	0.896	2.37	1.24	0.568	0.159	1.41	1.66	0.311	0.53	0.874	-6.39 (inactive)
CN(C)CCCCNC(=O)[C@H]1C[C@H]2C(=O)N3CCC[C@H]3C(=O)N2[C@H]1c1cccc(OCCO)c1	-0.115	1.68 (inactive)	0.234	-0.117	0.519	1.12	0.392	1.04	-0.52	0.794	1.96	0.74	1.02	0.311	1.21	0.382	-0.159	0.365	1.15	0.83 (inactive)
C=C(C)[C@@H]1CC=C(C(O)C2C=CC3C(=O)N(C)C(=O)C3N2Nc2ccc([N+](=O)[O-])cc2[N+](=O)[O-])CC1 (stereo not given in full)	0.689	-0.37 (inactive)	0.407	0.158	0.583	2.5	0.005	1.29	0.722	1.14	0.607	1.27	0.512	1	1.24	-0.0675	1.88	0.424	0.799	0.511 (inactive)
COc1ccc(C#Cc2ccc3c(c2)[C@]2(C(=O)N3)[C@H](C(=O)O)[C@H]3C(=O)O[C@H](c4ccccc4)[C@H](c4ccccc4)N3[C@@H]2c2ccccc2OCCO)cc1	0.594	0.493 (inactive)	-0.301	-0.0069	0.509	1.08	0.387	1.31	0.117	1.14	3.16	1.17	0.352	0.955	1.19	1.25	-2.71	1.04	1.02	-5.71 (inactive)
COCC(=C=CC[C@H](O)c1ccccc1OCCO)C[C@H](O)COCc1ccccc1	0.816	0.0117 (inactive)	0.304	-0.148	0.505	2.08	1.81	1.14	0.0973	0.245	2.34	1.19	0.516	0.272	0.792	0.659	1.26	0.632	0.0903	-1.06 (inactive)
Cc1ccc(S[C@]2(C(=O)NCCCN(C)C)CC(=O)N(Cc3ccccc3C(F)(F)F)[C@@H]2c2ccc(CO)cc2I)cc1	0.374	-0.755 (inactive)	-0.422	0.337	0.792	1.36	1.83	0.492	-0.532	0.0055	-0.626	-0.0904	0.591	-0.745	0.0315	-0.635	0.281	-1.32	-0.193	-0.514 (inactive)
CC(C)NC(=O)[C@@]1(C)c2ccccc2C(=O)N(Cc2ccccc2)[C@H]1c1ccc(CO)cc1	0.489	-0.621 (inactive)	-0.432	-0.153	0.692	1.86	0.329	0.696	-1.6	0.537	2.31	0.244	-0.226	-0.722	-0.4	-0.719	0.648	-0.189	0.948	-1.09 (inactive)
Cc1ccc(S[C@]2(C(=O)NCCCN(C)C)CC(=O)N(C3Cc4ccccc4C3)[C@@H]2c2ccc(CO)cc2I)cc1	0.827	0.42 (inactive)	-0.0569	-0.18	0.715	0.83	-0.312	0.125	-0.745	0.441	0.0192	0.132	-0.0489	0.493	0.135	-0.813	-0.522	-0.515	0.0805	-0.222 (inactive)
CC1CC/C=C\[C@H]2OC34C=CCN(Cn5nnc6ccccc65)C(=O)[C@H]3N(CCCCCCO)C(=O)[C@@H]4C2C(=O)O1 (stereo not given in full)	-0.252	0.347 (inactive)	-0.427	-0.214	0.398	-0.0339	0.523	-0.682	-1.25	0.257	0.965	-0.506	-0.121	-0.627	-1.45	-1.09	0.966	-0.654	-0.435	0.152 (inactive)
CCCC#C[Si](O[C@H](CC)c1cn(Cc2ccccc2)nn1)(C(C)C)C(C)C	0.603	0.244 (inactive)	0.151	0.0263	0.365	0.855	-0.193	0.793	0.379	0.572	0.738	0.209	0.0116	0.903	1.01	0.525	-0.0817	0.828	0.143	-0.403 (inactive)
COc1ccc([Si](C)(C)[C@H]2[C@H](CCO)O[C@@]3(C(=O)N(Cc4cccc(N(C=O)c5ccccc5)c4)c4ccccc43)[C@@H]2C)cc1	0.291	-0.313 (inactive)	0.059	-0.102	0.467	1.28	0.677	1.28	0.293	1.15	0.911	1.19	-0.048	0.777	0.832	0.886	0.837	1.05	0.259	0.281 (inactive)
C=CCC(OC(C)=O)[C@@H]1[C@@H](N(Cc2cccc3ccccc23)C(=O)c2ccc(-c3ccccc3)cc2)c2cc(OCCCO)ccc2N1C(=O)Cc1ccc2ccccc2c1 (stereo not given in full)	0.364	-0.902 (inactive)	0.0276	-0.0809	0.268	0.376	0.0109	-0.518	0.0624	-0.214	0.203	0.0951	-0.166	-0.052	0.592	0.0824	0.412	-0.415	-0.194	0.223 (inactive)
COC(=O)[C@]1(Cc2ccccc2)N=C(c2ccc(OCCCO)cc2)O[C@@H]1c1ccccc1CN=[N+]=[N-]	-0.847	0.384 (inactive)	0.0259	-0.0017	0.403	1.98	-0.0103	0.745	0.214	0.656	1.12	1.16	0.687	0.415	1.44	0.702	-1.74	0.0393	0.418	-1.44 (inactive)
